Data on 54 compounds can be found in ChEMBL document CHEMBL4513216, “Probing the Open Global Health Chemical Diversity Library for Multistage-Active Starting Points for Next-Generation Antimalarials” (ACS Infect Dis, 2020).

The campaign covered roughly 69,000 compounds. About 8,600 (12%) showed an effect of 50% or more. What follows is part of a selection rich in strong results, with near analogues and random picks from the rest.

The assay concerns Plasmodium berghei. The experiment in a line: Screen against P. berghei liver stage (PbLuc), transformed with Luciferase, at 10uM. The class given is functional, HepG2. The conditions noted are these: tested at 10 uM.
As for `N#Cc1c(N2CCCCC2)nsc1-c1cccnc1`, the INHIBITION came to -0.621%.
In the case of `COC(=O)C(c1ccccc1)N(C)C(=O)c1ccnc(C)n1` (centres undefined) it was 23.7%; in that of `Cn1cc(CN2CCS(=O)(=O)C(C)(C)C2)cn1`, 44.3%; in that of `O=C1CC2(CCN(CC3CC3)C2)CN1c1cccc(F)c1` (centres undefined), -6.02%.
In the case of `CC(C)c1cc(C(=O)N2CCN(Cc3ccc(C#N)cc3)CC2)n[nH]1` it was 82.5%.
As to `O=C(Cn1cc(-c2ccccc2)ncc1=O)Nc1nc(C2CC2)n[nH]1`, the INHIBITION was determined as 33.7%.
Consider `Cc1ccc(-c2nc(CSCCC(=O)NC(N)=O)co2)cc1`, for which the INHIBITION was determined as 89.6%.
The figure for `Cc1cccc(CN2C(=O)CCC23CCN(C(=O)N2CCCC2)CC3)n1` is 18.6%; for `Cc1ccccc1OCC(O)CN1CCC(Cn2cccn2)CC1` (centres undefined) it is 17.5%; for `CN(C)c1ncnc2c1CCN(CC1CCOC1)CC2` (centres undefined) it is 19.9%.
The figure for `OC1CN(Cc2ccccc2)CCN(c2ccncc2)C1` (centres undefined) is 57.6%.
In the case of `CC(=O)c1cccc(-n2nc(C(C)=O)c(C(C)=O)c2C)c1` it was 0.325%.
Regarding `CCN(CC)CC(=O)N1CCCC1Cn1cccn1` (centres undefined), the INHIBITION is 21.5%.
For `O=C(c1ccnnc1)N1CCc2ncnc(C3CCOC3)c2CC1` (centres undefined), the INHIBITION is reported as 38.1%.
In the case of `CC(C)CN1C[C@@H](C(=O)O)C[C@@H](C(=O)NCc2ccncc2)C1` it was 2.79%; in that of `COCC(=O)NC[C@]12COC[C@H]1CN(Cc1ccc3c(c1)OCO3)C2`, 0.453%; in that of `CC(C)Cn1cc(NC(=O)N2CCCC2)cn1`, -37.8%.
The figure for `O=C(NCC1CC1)C1CSCN1S(=O)(=O)c1cc(F)cc(F)c1` (centres undefined) is 27.7%; for `Cc1nc(C)n(CC2CCCCN2Cc2ncc(C(C)(C)C)o2)n1` (centres undefined) it is 31%; for `CC(Nc1ncnc2c1NC(=O)CN2)c1ccc2c(c1)OCO2` (centres undefined) it is 48.2%.
Consider `CN(CC(=O)N1CCCCC1c1nccs1)C1CC1` (centres undefined), for which the INHIBITION is 13.6%.
The figure for `CCOCC(O)CN1CCN(C(=O)c2ccc(C)nc2)CC1` (centres undefined) is 24.2%; for `O=C(CNc1cc(-n2cnnn2)ccc1F)Nc1ccccc1Cl` it is 41.4%.
The figure for `Brc1ccc(CNCc2nnc3n2CCCCC3)s1` is 21.8%.
The figure for `CCN1CCC(CC(=O)NCCc2nc(N)cc(O)n2)CC1` is 0.348%.
Consider `COC(=O)[C@H](CSC)Nc1nc(C2CCCC2)nc2c1cnn2C`, for which the INHIBITION turned out to be 52.6%.
With `Cc1ccccc1N1CCCN(C(=O)CCc2nncn2C)CC1`, the INHIBITION is reported as 49.3%.
In the case of `CN(C)CCOCC1CN(Cc2ccsc2)Cc2nnn(C)c21` (centres undefined) it was 38.2%; in that of `O=C(c1ccoc1)N1CCC(NCc2ccccc2Cl)CC1`, 7.81%.
The figure for `Cc1ccc(C(=O)NCCCN(C)S(C)(=O)=O)cc1-n1cccc1` is 12.9%; for `CNS(=O)(=O)c1cccc(C(C)NCc2cccc(O)c2)c1` (centres undefined) it is 50.8%.
In the case of `COCCCN(Cc1ccc(F)cc1Cl)C1CCS(=O)(=O)C1` (centres undefined) it was 34.9%.
Consider `CCOCC(=O)NCCc1nc(C)cc(C(F)(F)F)n1`, for which the INHIBITION stood at 20.4%.
Turning to `Cc1ccc(CN2CCC3(CC(=O)N(c4ccc5c(c4)OCO5)C3)C2)o1` (centres undefined), the INHIBITION was 69.5%.
For `COc1ccc(F)cc1C(=O)N1C[C@H]2CC(OC)C[C@H]2C1` (some centres undefined), the INHIBITION is 23.2%.
In the case of `Cc1cc(-c2cccc(C(=O)O)c2)nc(C2CCN(C(C)C)CC2)n1`, the INHIBITION is on record as 56%.
With `O=C1[C@@H]2CN(Cc3cc4ccccc4o3)C[C@]2(C(=O)O)CN1CC1CC1`, the INHIBITION amounted to 79.8%.
In the case of `c1cnc(N2CCCC(NCc3ccc(-n4ccnc4)cc3)C2)nc1` (centres undefined) it was 60.4%.
Consider `CSc1nnc(CNC(=O)Nc2ccccc2F)n1C`, for which the INHIBITION is 31.7%.
The figure for `Cn1ncc2c(=O)[nH]c(CN3CCCC3Cc3ccccc3)nc21` (centres undefined) is 24%.
With `CC1=CCN(S(=O)(=O)c2cccc(C(=O)N3CCCN(C)CC3)c2)CC1`, the INHIBITION came out at 14%.
For `Cc1cnn(CC2CCCCN2CCCS(=O)(=O)N(C)C)c1` (centres undefined), the INHIBITION came out at 13.3%.
In the case of `CC(=O)N1CCC12CCN(Cc1ccco1)CC2` it was 9.97%; in that of `CCN1CC(C(=O)NCCc2csc(-c3ccncc3)n2)CCC1=O` (centres undefined), 1.86%; in that of `Cc1oncc1C(=O)N1CC[C@H]2[C@@H]1CCC(=O)N2c1cccnc1`, 18.3%.
The figure for `COCCOCC(=O)N1CCC(O)(c2ccc3nc(C)ccc3c2)CC1` is -18.5%; for `Cc1nc(CN2C(=O)CCC23CCN(Cc2ccccn2)CC3)cs1` it is 19.4%.
The figure for `CC(C)NC(=O)NC[C@H]1OC[C@@H](NCc2ccc(S(C)(=O)=O)cc2)[C@@H]1O` is 49.5%; for `CC(C)CNC(=O)c1cc(Br)c2c(c1)OCCO2` it is 51.8%.
On to `CNC(=O)[C@@H](CC(C)C)N1CCC[C@H]1C(=O)N(C)Cc1ccccc1`, for which the INHIBITION was 25.3%.
The figure for `COc1cc(C)c(C(C)Nc2ncc(C(N)=O)cc2Cl)cc1OC` (centres undefined) is -37.7%; for `CCCS(=O)(=O)N1CCc2c(COCC)cncc2C1` it is 33%; for `CCC[C@H]1CN(S(=O)(=O)c2cc(C)ccc2F)C[C@@H]1N` it is 44.2%.
Regarding `Cc1nn(C)c2nc(NCCN3CCCC(C(N)=O)C3)sc12` (centres undefined), the INHIBITION turned out to be 20%.
